{
  "source": "PubChem BioAssay (NCI)",
  "note": "Compounds without any hit were thinned out: in the full panel of roughly 83,000, 20% have a hit.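 Method: cells in 96-well plates; compound added at one concentration; 48 h incubation; percent growth measured; values under 10 scored active.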 Active and inactive are the calls of the source.",
  "data": [
    {"tested_on": "OVCAR-4 ovarian", "test": "NCI-60 one-dose screen, 48 h (100 = growth as untreated, 0 = no growth, -100 = all killed)", "conditions": "10 µM unless noted", "values": [
      {"smiles": "CC(C)c1[nH]ncc1-c1nc2ccc3[nH]ncc3c2c2c1CCCC2", "growth": "75.8% (inactive)"},
      {"smiles": "Cc1cc(-c2nnc(/C=C/c3ccc4c(c3)OCO4)o2)n[nH]1", "growth": "96.8% (inactive)"},
      {"smiles": "CCN(CC)CCCCCCCNc1cc(OC)cc2c(C)ccnc12", "growth": "21.1% (inactive)"},
      {"smiles": "CCCc1n(Cc2ccc3ccccc3n2)cc[n+]1Cc1ccc2ccccc2n1", "growth": "8.56% (active)"},
      {"smiles": "COc1ccc(/C=C2\\N=C(c3cccnc3)N(c3ccccc3)NC2=O)cc1", "growth": "99.7% (inactive)"},
      {"smiles": "COc1ccc(Sc2[nH]c(C=O)c3ccccc23)cc1", "growth": "60.3% (inactive)"},
      {"smiles": "COc1ccc(-n2nc(C(=O)NCC(=O)Nc3nc4cc(OC)ccc4s3)c3ccccc3c2=O)cc1", "growth": "-20.4% (active)"},
      {"smiles": "CCCCN(CCCC)CCCN=c1nc2c(c(N)n1-c1ccccc1)c(=S)n(-c1ccccc1)c(=S)n2-c1ccccc1", "growth": "-82% (active)"},
      {"smiles": "O=C(/C=C/c1ccccc1)C(Br)C(Br)c1ccccc1", "note": "(stereo not drawn)", "growth": "13% (inactive)"},
      {"smiles": "COc1ccc(Nc2ncccc2C(=O)NCc2cn(Cc3cc(OC)cc(OC)c3)nn2)cc1", "growth": "98% (inactive)"},
      {"smiles": "CN(C)c1ccc(C(c2ccccc2)c2ccc(N(C)C)cc2)cc1", "growth": "99.8% (inactive)"},
      {"smiles": "COc1ccc(/C(=C\\c2cc(OC)c(OC)c(OC)c2)C(=O)N2CCNCC2)cc1", "growth": "110% (inactive)"},
      {"smiles": "CC(=O)c1ccc(Nc2nc(Cl)nc(Oc3c(Cl)cccc3Cl)n2)cc1", "growth": "67.2% (inactive)"},
      {"smiles": "COc1cc2nccc(Oc3ccc(NC(=O)C4(C(=O)Nc5ccc(F)cc5)CC4)cc3)c2cc1Oc1ccc(N)cn1", "growth": "29.9% (inactive)"},
      {"smiles": "N#Cc1nc(-c2ccc(Cl)cc2)cc(-c2ccc(Nc3nc(N4CCCCC4)nc(N4CCCCC4)n3)cc2)c1N", "growth": "110% (inactive)"},
      {"smiles": "Cc1ccccc1CNc1ncnc2[nH]ncc12", "growth": "78% (inactive)"},
      {"smiles": "CN(C)CCOc1nc2c3ccncc3cc(-c3cccc(Cl)c3)c2c2cnccc12", "growth": "33.5% (inactive)"},
      {"smiles": "Cc1ccc(C2CC(c3cccs3)=NN2c2ccc(S(N)(=O)=O)cc2)s1", "note": "(stereo not drawn)", "growth": "110% (inactive)"},
      {"smiles": "CN=C1C=C/C(=N/N=c2/ccn(O)cc2C)C=C1C", "growth": "97.5% (inactive)"},
      {"smiles": "Oc1[nH]c2ccccc2c1/C=c1/ccc2c(c1)N=C(c1ccc(C(F)(F)F)cc1)N=2", "growth": "69.1% (inactive)"},
      {"smiles": "Clc1ccc(Nc2ncnc3c2sc2ncccc23)cc1", "growth": "85.4% (inactive)"},
      {"smiles": "Nc1nc(N)c2cc(Sc3ccc(Cl)cc3)ccc2n1", "growth": "70.2% (inactive)"},
      {"smiles": "CCN(C(=O)Nc1cccc2ccccc12)c1ccccc1", "growth": "99.9% (inactive)"},
      {"smiles": "CCN(CC)CCCC(C)Nc1cnc(C(=O)Nc2ccc(Cl)c3cccnc23)cn1", "note": "(stereo not drawn)", "growth": "51.3% (inactive)"},
      {"smiles": "C/C(=N\\NC(=S)Nc1ccccc1)c1ccccn1", "growth": "33.5% (inactive)"},
      {"smiles": "C[C@]12CCc3nc(Nc4ccc(O)cc4)sc3C1=CC[C@@H]1[C@@H]2CC[C@]2(C)/C(=N/NC(N)=S)CC[C@@H]12", "growth": "-16.9% (active)"},
      {"smiles": "CC1(C)C(N(O)C(=O)Nc2ccc(Cl)cc2)N(c2ccc(Cl)cc2)C(=O)N1CC(=O)N/N=C/C=C/c1ccc([N+](=O)[O-])o1", "note": "(stereo not drawn)", "growth": "14.9% (inactive)"},
      {"smiles": "COc1ccc(C(=O)c2c(N)nc3n2CCCC3)cc1OC", "growth": "107% (inactive)"},
      {"smiles": "Fc1ccc2c(CN3CCO[C@H](COc4cccc(Cl)c4)C3)c[nH]c2c1", "growth": "71.2% (inactive)"},
      {"smiles": "CC(=O)c1c(C)nc(-c2cc(C)cc(Cl)c2)nc1-c1cccc(Oc2ccccc2)c1", "growth": "85.1% (inactive)"},
      {"smiles": "FC(F)(F)c1ccc(/C=N/Nc2nnc3n2N=C(c2ccc(Cl)cc2)CS3)cc1", "growth": "17.4% (inactive)"},
      {"smiles": "O=C1/C(=C\\c2cccn2C(=O)c2ccccc2)c2ccccc2N1c1c(Cl)cccc1Cl", "growth": "59.4% (inactive)"},
      {"smiles": "Cc1ccc(S(=O)(=O)NC(CCC(=O)Nc2ccc(Cl)cc2)C(=O)Nc2ccc(Cl)cc2)cc1", "note": "(stereo not drawn)", "growth": "26.3% (inactive)"},
      {"smiles": "CNC(=O)c1cc(Oc2ccc(NC(=O)c3nc(S(C)(=O)=O)n(C)c3-c3ccc(F)cc3)cc2)ccn1", "growth": "67.1% (inactive)"},
      {"smiles": "Nc1c(C(=O)c2ccc(Br)cc2)sc2nc3c(cc12)CCCC3", "growth": "105% (inactive)"},
      {"smiles": "CCCCn1cnc(-c2cc(-c3ccccc3)cc(C(F)(F)F)c2)n1", "growth": "106% (inactive)"},
      {"smiles": "COCCCNCC(=O)Nc1c(C)cccc1C", "growth": "111% (inactive)"},
      {"smiles": "COc1ccc(/C(=C\\c2ccc3c(c2)OCO3)C(=O)Nc2nc3ccccc3s2)cc1", "growth": "101% (inactive)"},
      {"smiles": "COc1ccc2[nH]c(O)c(/C=c3/ccc4c(c3)N=C(c3ccc(C(F)(F)F)cc3)N=4)c2c1", "growth": "80.5% (inactive)"}
    ]},
    {"tested_on": "SK-OV-3 ovarian", "test": "NCI-60 one-dose screen, 48 h (100 = growth as untreated, 0 = no growth, -100 = all killed)", "conditions": "10 µM unless noted", "values": [
      {"smiles": "CC(C)c1[nH]ncc1-c1nc2ccc3[nH]ncc3c2c2c1CCCC2", "growth": "16.5% (inactive)"},
      {"smiles": "Cc1cc(-c2nnc(/C=C/c3ccc4c(c3)OCO4)o2)n[nH]1", "growth": "80.6% (inactive)"},
      {"smiles": "CCN(CC)CCCCCCCNc1cc(OC)cc2c(C)ccnc12", "growth": "94.9% (inactive)"},
      {"smiles": "CCCc1n(Cc2ccc3ccccc3n2)cc[n+]1Cc1ccc2ccccc2n1", "growth": "61.6% (inactive)"},
      {"smiles": "COc1ccc(/C=C2\\N=C(c3cccnc3)N(c3ccccc3)NC2=O)cc1", "growth": "130% (inactive)"},
      {"smiles": "COc1ccc(Sc2[nH]c(C=O)c3ccccc23)cc1", "growth": "47.7% (inactive)"},
      {"smiles": "COc1ccc(-n2nc(C(=O)NCC(=O)Nc3nc4cc(OC)ccc4s3)c3ccccc3c2=O)cc1", "growth": "-18.5% (active)"},
      {"smiles": "CCCCN(CCCC)CCCN=c1nc2c(c(N)n1-c1ccccc1)c(=S)n(-c1ccccc1)c(=S)n2-c1ccccc1", "growth": "-86.5% (active)"},
      {"smiles": "O=C(/C=C/c1ccccc1)C(Br)C(Br)c1ccccc1", "note": "(stereo not drawn)", "growth": "86.1% (inactive)"},
      {"smiles": "COc1ccc(Nc2ncccc2C(=O)NCc2cn(Cc3cc(OC)cc(OC)c3)nn2)cc1", "growth": "98.7% (inactive)"},
      {"smiles": "CN(C)c1ccc(C(c2ccccc2)c2ccc(N(C)C)cc2)cc1", "growth": "106% (inactive)"},
      {"smiles": "COc1ccc(/C(=C\\c2cc(OC)c(OC)c(OC)c2)C(=O)N2CCNCC2)cc1", "growth": "108% (inactive)"},
      {"smiles": "CC(=O)c1ccc(Nc2nc(Cl)nc(Oc3c(Cl)cccc3Cl)n2)cc1", "growth": "100% (inactive)"},
      {"smiles": "COc1cc2nccc(Oc3ccc(NC(=O)C4(C(=O)Nc5ccc(F)cc5)CC4)cc3)c2cc1Oc1ccc(N)cn1", "growth": "61.3% (inactive)"},
      {"smiles": "N#Cc1nc(-c2ccc(Cl)cc2)cc(-c2ccc(Nc3nc(N4CCCCC4)nc(N4CCCCC4)n3)cc2)c1N", "growth": "90.9% (inactive)"},
      {"smiles": "Cc1ccccc1CNc1ncnc2[nH]ncc12", "growth": "100% (inactive)"},
      {"smiles": "CN(C)CCOc1nc2c3ccncc3cc(-c3cccc(Cl)c3)c2c2cnccc12", "growth": "46.8% (inactive)"},
      {"smiles": "Cc1ccc(C2CC(c3cccs3)=NN2c2ccc(S(N)(=O)=O)cc2)s1", "note": "(stereo not drawn)", "growth": "101% (inactive)"},
      {"smiles": "CN=C1C=C/C(=N/N=c2/ccn(O)cc2C)C=C1C", "growth": "102% (inactive)"},
      {"smiles": "Oc1[nH]c2ccccc2c1/C=c1/ccc2c(c1)N=C(c1ccc(C(F)(F)F)cc1)N=2", "growth": "82.7% (inactive)"},
      {"smiles": "Clc1ccc(Nc2ncnc3c2sc2ncccc23)cc1", "growth": "28.6% (inactive)"},
      {"smiles": "Nc1nc(N)c2cc(Sc3ccc(Cl)cc3)ccc2n1", "growth": "59.7% (inactive)"},
      {"smiles": "CCN(C(=O)Nc1cccc2ccccc12)c1ccccc1", "growth": "96.2% (inactive)"},
      {"smiles": "CCN(CC)CCCC(C)Nc1cnc(C(=O)Nc2ccc(Cl)c3cccnc23)cn1", "note": "(stereo not drawn)", "growth": "79.5% (inactive)"},
      {"smiles": "C/C(=N\\NC(=S)Nc1ccccc1)c1ccccn1", "growth": "40% (inactive)"},
      {"smiles": "C[C@]12CCc3nc(Nc4ccc(O)cc4)sc3C1=CC[C@@H]1[C@@H]2CC[C@]2(C)/C(=N/NC(N)=S)CC[C@@H]12", "growth": "-19% (active)"},
      {"smiles": "CC1(C)C(N(O)C(=O)Nc2ccc(Cl)cc2)N(c2ccc(Cl)cc2)C(=O)N1CC(=O)N/N=C/C=C/c1ccc([N+](=O)[O-])o1", "note": "(stereo not drawn)", "growth": "57.8% (inactive)"},
      {"smiles": "COc1ccc(C(=O)c2c(N)nc3n2CCCC3)cc1OC", "growth": "105% (inactive)"},
      {"smiles": "Fc1ccc2c(CN3CCO[C@H](COc4cccc(Cl)c4)C3)c[nH]c2c1", "growth": "85.7% (inactive)"},
      {"smiles": "CC(=O)c1c(C)nc(-c2cc(C)cc(Cl)c2)nc1-c1cccc(Oc2ccccc2)c1", "growth": "84% (inactive)"},
      {"smiles": "FC(F)(F)c1ccc(/C=N/Nc2nnc3n2N=C(c2ccc(Cl)cc2)CS3)cc1", "growth": "40.8% (inactive)"},
      {"smiles": "O=C1/C(=C\\c2cccn2C(=O)c2ccccc2)c2ccccc2N1c1c(Cl)cccc1Cl", "growth": "95% (inactive)"},
      {"smiles": "Cc1ccc(S(=O)(=O)NC(CCC(=O)Nc2ccc(Cl)cc2)C(=O)Nc2ccc(Cl)cc2)cc1", "note": "(stereo not drawn)", "growth": "26.2% (inactive)"},
      {"smiles": "CNC(=O)c1cc(Oc2ccc(NC(=O)c3nc(S(C)(=O)=O)n(C)c3-c3ccc(F)cc3)cc2)ccn1", "growth": "58.9% (inactive)"},
      {"smiles": "Nc1c(C(=O)c2ccc(Br)cc2)sc2nc3c(cc12)CCCC3", "growth": "106% (inactive)"},
      {"smiles": "CCCCn1cnc(-c2cc(-c3ccccc3)cc(C(F)(F)F)c2)n1", "growth": "105% (inactive)"},
      {"smiles": "COCCCNCC(=O)Nc1c(C)cccc1C", "growth": "112% (inactive)"},
      {"smiles": "COc1ccc(/C(=C\\c2ccc3c(c2)OCO3)C(=O)Nc2nc3ccccc3s2)cc1", "growth": "97.8% (inactive)"},
      {"smiles": "COc1ccc2[nH]c(O)c(/C=c3/ccc4c(c3)N=C(c3ccc(C(F)(F)F)cc3)N=4)c2c1", "growth": "112% (inactive)"}
    ]}
  ]
}
